Source: the supplement of paper PMC11732987, “Enantioselective OTUD7B fragment discovery through chemoproteomics screening and high-throughput optimisation” (Communications Chemistry, 2025)

Biological target: COPS5 (UniProt Q92905)
Assay: log2 ratio of Biotin-Ahx-Ub-VS probe labelling (fragment/DMSO); higher = less target engagement (more negative = stronger competition), active = hit call of the paper (q ≤ 0.05, log2 ratio ≤ -1)
Settings: compound concentration: 200 uM; treatment time: 3 h
Method: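 Competitive ABPP in HEK293T cell lysate. Lysates were treated with each chloroacetamide fragment at 200 µM for 3 h, then with Biotin-Ahx-Ub-VS (0.5 µM, 1 h), NeutrAvidin-enriched and analysed by diaPASEF LC-MS/MS. Protein LFQ was median-normalised; average log2 ratio is fragment/DMSO from an unpaired t-test (n=3 treated, n=44 DMSO). Hits: q ≤ 0.05, log2 ratio ≤ -1, unique peptides ≥ 2.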

COPS5, sequence (Q92905 whole entry, looked up, the tested form may be a part): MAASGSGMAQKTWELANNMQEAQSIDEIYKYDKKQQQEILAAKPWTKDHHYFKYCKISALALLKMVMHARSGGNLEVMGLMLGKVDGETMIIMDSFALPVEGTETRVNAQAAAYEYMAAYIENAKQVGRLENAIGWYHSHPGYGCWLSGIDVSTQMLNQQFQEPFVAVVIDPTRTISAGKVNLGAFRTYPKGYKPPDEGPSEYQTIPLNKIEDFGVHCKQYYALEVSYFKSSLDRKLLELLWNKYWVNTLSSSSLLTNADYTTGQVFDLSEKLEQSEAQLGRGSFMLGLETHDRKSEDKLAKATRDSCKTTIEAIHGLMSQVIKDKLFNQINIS

log2 ratio of Biotin-Ahx-Ub-VS probe labelling, inactive:
CNC(=O)Cn1cc(NC(=O)CCl)cn1 0.0739
Cc1cc(C2CCCN2C(=O)CCl)nn1C.Cl (stereo not given) 0.0127
O=C(CCl)NCCC1=CCCCC1 0.0168
Cc1c(NC(=O)CCl)c(=O)n(-c2ccccc2)n1C -0.0844
O=C(CCl)Nc1ccc(F)cc1F -0.115
Cc1cc(NC(=O)CCl)n(-c2ccccc2)n1 -0.0499
CS(=O)(=O)c1ccc(CNC(=O)CCl)cc1 0.0587
O=C(CCl)NCCc1ccc2c(c1)OCCO2 0.0882
COc1ccc(-c2csc(NC(=O)CCl)n2)cc1 0.189
CN(CCC(O)c1ccc(Br)cc1)C(=O)CCl (stereo not given) -0.266
O=C(CCl)N1c2ccccc2NC(=O)C12CCCC2 0.325
O=C(CCl)NCCc1cccc2ccccc12 -0.0396
CC1Cc2ccccc2N1C(=O)CCl (stereo not given) 0.169
O=C(CCl)N1CCCC1c1ccsc1 (stereo not given) -0.0486
Cl.O=C(CCl)N1CC(c2ccc(Br)cn2)C1 -0.0867
Cl.O=C(CCl)N1CCC(Cc2nccs2)C1 (stereo not given) 0.114
Cc1nc(CN2CCCN(C(=O)CCl)CC2)no1.Cl -0.0569
CNC(=O)C1(NC(=O)CCl)CCCCC1 0.00317
N#Cc1ccc(CNC(=O)CCl)cc1 0.228
O=C(CCl)Nc1cc2c(cc1Cl)OCCO2 0.135
CN(CCc1ncc(Br)cn1)C(=O)CCl.Cl 0.2
CCN(Cc1ccc(C#N)cc1F)C(=O)CCl -0.0333
Cl.O=C(CCl)NCCN1CCc2ccccc21 0.365
Cl.O=C(CCl)N1CCc2ncncc2C1 -0.0201
CC(C)n1nccc1NC(=O)CCl 0.0761
O=C(CCl)N1CCCC2CCCCC21 (stereo not given) -0.175
O=C(CCl)NC1(c2ccc3c(c2)OCCO3)CCCC1 -0.172
Cl.O=C(CCl)N1CCCC(c2ncc[nH]2)C1 (stereo not given) 0.0747
O=C(CCl)Nc1cccc(C(=O)N2CCSCC2)c1 -0.111
Cc1ccc(C)c(NC(=O)CCl)c1 -0.0407
O=C(CCl)NCc1ccc2c(c1)OCO2 0.119
O=C(CCl)N[C@H]1CC[C@@H](CO)CC1 0.0798
Cc1cccc2nc(CCNC(=O)CCl)cn12.Cl -0.0623
O=C(CCl)NCc1ccc(Cl)cc1 -0.152
COc1ccc(Cl)cc1NC(=O)CCl -0.0284
CCC1c2ccsc2CCN1C(=O)CCl (stereo not given) -0.188
Cc1ccc(N2CCC(NC(=O)CCl)C2=O)cc1 (stereo not given) -0.0995
O=C(CCl)NC(Cn1ccccc1=O)c1ccccc1 (stereo not given) 0.168
O=C(CCl)NCc1ccc(N2CCOCC2)c(F)c1 -0.0355
Cc1ccc(N(C(=O)CCl)C2C=CS(=O)(=O)C2)cc1 (stereo not given) -0.235
